IL-1B inflam inh: inflammasome signaling inhibition, IL-1 beta readout; THP-1 LPS/ATP IL-1B secretion, AlphaLISA, 16 h; hits give low values; activity change, % at 57.5 µM; hit rate 4.7% among 360,000; in the data active = activity change below about -50%; inconclusive = mostly about -30% to -49%
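Secreted IL-1B measured by AlphaLISA bead assay after 16 h compound exposure of THP-1 cells; compounds (final up to 57.5 uM) added 1 h before LPS (250 ng/mL) and ATP (1.25 mM) stimulation; lower signal means less secretion.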
RORgamma inh: blocks mouse ROR gamma transcriptional activity. hit rate 5.4% among 310,000. P51450. Drosophila S2 Gal4-RORgamma UAS-luciferase reporter, 20 h. Potency, µM (titrated, usually from 53.6 µM), inactives show at the highest dose activity change, negative = inhibition, usual class: inhibitors. AID 2551; note: potency is the fitted concentration of half-maximal effect; nearly all actives have a fitted effect of over 60% in size
Target sequence (P51450 whole entry, looked up, the tested form may be a part): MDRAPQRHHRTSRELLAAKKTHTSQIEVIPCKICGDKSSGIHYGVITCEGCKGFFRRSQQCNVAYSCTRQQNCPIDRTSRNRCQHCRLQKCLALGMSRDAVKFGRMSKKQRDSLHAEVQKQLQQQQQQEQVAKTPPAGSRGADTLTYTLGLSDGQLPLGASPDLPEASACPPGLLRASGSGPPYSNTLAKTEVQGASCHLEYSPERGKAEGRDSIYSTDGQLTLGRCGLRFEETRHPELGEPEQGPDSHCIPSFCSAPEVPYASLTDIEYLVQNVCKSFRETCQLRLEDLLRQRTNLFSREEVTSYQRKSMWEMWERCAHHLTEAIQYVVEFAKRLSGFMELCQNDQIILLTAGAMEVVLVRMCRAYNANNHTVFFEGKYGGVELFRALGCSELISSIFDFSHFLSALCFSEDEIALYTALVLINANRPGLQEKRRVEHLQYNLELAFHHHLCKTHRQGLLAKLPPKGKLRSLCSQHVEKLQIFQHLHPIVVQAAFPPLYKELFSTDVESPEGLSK
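Drosophila S2 cells stably expressing Gal4-DBD/mouse RORγ fusion under metallothionein promoter plus UAS-luciferase; compound 1 h, then 700 uM CuSO4 induction for 20 h at ambient temperature; inhibition read as reduced luminescence.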
VP16 counter: Gal4-VP16 reporter inhibition counter-screen | Drosophila S2 Gal4-VP16 UAS-luciferase, luminescence, 20 h | Potency, µM (series often up to 53.6 µM), without a hit: at the highest dose activity, negative = inhibition, hits mostly inhibitors | hit rate 3.5% among 310,000 | AID 2546;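 note: Gal4-VP16 expression switched on by copper sulfate through the metallothionein promoter; potency is the fitted concentration of half-maximal effect; nearly all actives have a fitted effect of over 50% in size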
ELG1 repair inh: ELG1-dependent DNA repair inhibition. HEK293T ELG1-luciferase reporter, luminescence, 16 h; DNA damage induced by 5-fluorouridine. Potency, µM (doses to about 46.1 µM), without a hit: top-dose activity change, negative = inhibition, usual class: inhibitors. hit rate 2.3% among 330,000; note: potency is the fitted concentration of half-maximal effect; nearly all actives have a fitted effect of over 55% in size
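DMSO vehicle served as the neutral condition. Each well held 2,000 cells given 5-fluorouridine plus compound; after 16 hr at 37 °C/5% CO2, ONE-Glo was added and luciferase measured 30 min later.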
TDP1 cell noCPT: qHTS for Inhibitors of human tyrosyl-DNA phosphodiesterase 1 (TDP1): qHTS in cells in absence of CPT. DT40 Tdp1-/- hTDP1 cells, no CPT, ATP luminescence, 48 h. Potency, µM (titrated, usually from 46.2 µM), inactives show at the top dose activity change, negative = growth inhibition, actives largely listed as inhibitors. hit rate 15% among 420,000; note: potency is the fitted concentration of half-maximal effect; nearly all actives have a fitted effect of over 55% in size
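Growth of hTDP1-complemented DT40 Tdp1-knockout cells is measured by ATP luminescence after at least 48 hr compound exposure at 37 °C, with DMSO substituting for the 20 nM CPT used in the parallel screen.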
DT40 TDP1 CPT: DT40-hTDP1 cell growth loss with CPT. chicken DT40 Tdp1-/-;hTDP1 cells + 20 nM CPT, ATP luminescence, 48 h. Potency, µM (highest dose often 46.2 µM), for the others: at the top dose activity change, negative = growth inhibition, usual class: inhibitors. hit rate 12% among 420,000. AID 686979; note: potency is the fitted concentration of half-maximal effect; nearly all actives have a fitted effect of over 55% in size
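Cell growth measured by CellTiter-Glo luminescence after a minimum 48 h, 37 C compound exposure with 20 nM CPT in Tdp1-knockout DT40 cells stably expressing hTDP1, seeded 400/well; qHTS titration format.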
* hit, by the source's call; u = inconclusive; x = no result given; [ ] = another dose, or the depositor's remark. A selection: hits, their analogues and other compounds. The true share with any hit is near 21%. Unless noted, calls come from the whole dose curve; as a rule, active = well fitted curve in the direction sought with a large enough effect; inconclusive = small, poorly fitted or top-dose-only effect, or another doubt; inactive = no such curve, though single readings can be large; an effect the other way counts as inactive or inconclusive. % is set by controls: 0 for no effect and ±100 for the full control effect.

SMILES	IL-1B inflam inh	RORgamma inh	VP16 counter	ELG1 repair inh	TDP1 cell noCPT	DT40 TDP1 CPT
CCOC(=O)c1ccc(NC(=O)C2CCCN(c3ncnc4onc(-c5ccc(F)cc5)c34)C2)cc1 (stereo not drawn)	x	x	x	x	15µM*	21µM*
COc1ccc(NS(=O)(=O)c2ccc3oc(Nc4ccc5c(c4)OCCO5)nc3c2)cc1	-10	u	26%	u	15µM*	u
CCN(CC)S(=O)(=O)c1cc(NC(=O)CNc2cccc(S(=O)(=O)N3CCOCC3)c2)ccc1C	-10	x	x	u	2.1µM*	5.2µM*
Cc1cccc(N/N=C/c2ccc(O)c(O)c2O)c1	29	-36%	-16%	u	u	u
COc1ccc(NC(=O)COC(=O)CCCC2=NS(=O)(=O)c3ccccc3N2)cc1Cl	-17	0%	0%	u	25%	2%
CC1(C)OCC(N)(CO)CO1	11	x	x	x	-18%	0%
O=C(Nc1ccccc1)N1CCN(C(=O)c2nsc3ccccc23)CC1	x	x	x	x	-21%	-7%
CCN(CC(=O)Nc1c(F)cccc1F)C(=O)C1CCCO1 (stereo not drawn)	-16	x	x	x	8%	-9%
CCc1ccc2c(c1)/C(=C/C(=O)c1cccs1)C(=O)N2	-106*	5.6µM*	10µM*	27%	5.2µM*	3.3µM*
CCOC(=O)CC(=O)c1sc2c(c1N)c(=O)[nH]c(=O)n2-c1ccc(OC)cc1	14	0%	-5%	8%	-31%	7%
CC1CN(C2=NC(=O)/C(=C3/C(=O)N(Cc4ccc(F)cc4)c4ccccc43)S2)CC(C)O1 (stereo not drawn)	52	23%	0%	12µM*	u	u
Cc1ccc(NC(=O)C2CCCN(c3ncnc4onc(C)c34)C2)cc1Cl (stereo not drawn)	x	x	x	x	16µM*	10µM*
Cc1ccc(Cn2c(CO)cnc2SCC(=O)Nc2cccc(F)c2)cc1	x	x	x	x	-5%	-16%
O=C(NCc1ccco1)c1ccccc1	-7	-4%	3%	-7%	0%	2%
CC(=O)Nc1ncc(Cc2cccc(Cl)c2)s1	77	-20%	u	17%	-8%	-8%
COc1cccc(NC(=O)c2oc3ccccc3c2NC(=O)COc2ccccc2C)c1	x	x	x	x	-20%	-25%
Cc1ccc(OCCNc2ccc(S(=O)(=O)N3CCCC3)cn2)cc1	-15	x	x	-3%	u	-8%
CC1(C(=O)NS(=O)(=O)c2ccc(Cl)cc2)CCN1C(=O)c1ccccc1 (stereo not drawn)	24	x	x	x	-3%	0%
CC(=O)Nc1ccc(S(=O)(=O)NCCc2ccccn2)cc1	21	14%	4%	3%	-2%	2%
CC1=CC2C(C(C)C)CCC(C)(O)C2CC1 (stereo not drawn)	x	-18%	-10%	x	-14%	-28%
CCCSc1cc(N2CCN(C)CC2)nc(-c2ccc(OC)cc2)n1	-57*	1%	-6%	-16%	u	u
O=C(NCc1ccco1)c1nn2c(C(F)(F)F)cc(-c3cccs3)nc2c1Cl	21	-12%	-13%	14%	3%	0%
Cn1cc(/C=N/NC(=O)c2cccc([N+](=O)[O-])c2)c2ccccc21	34	0.5µM*	u	u	-28%	2%
COc1cc(NC(=O)c2sc3ncn(CC(=O)N4CCCCC4C)c(=O)c3c2C)cc(OC)c1OC (stereo not drawn)	-11	x	x	x	12µM*	u
O=C(CSc1nc(-c2ccccc2)nc2c1CCCC2)c1ccc(Cl)cc1	x	x	x	x	0%	13%
SMILES	IL-1B inflam inh	RORgamma inh	VP16 counter	ELG1 repair inh	TDP1 cell noCPT	DT40 TDP1 CPT
C=CCn1c(O)c(N=NC(=S)Nc2ccccc2F)c2ccccc21	77	0.79µM*	1.8µM*	6.5µM*	2.6µM*	4.1µM*
COc1ccc(NC(=O)c2nc(-c3ccc(C)cc3)n3c2CCCCC3)cc1	x	x	x	x	16µM*	u
CCc1ccccc1NC(=O)c1cnc2sc(N3CCCC3)nn2c1=O	x	x	x	x	2%	-18%
O=C(Nc1ccn(CC(=O)N2CCN(c3ccccn3)CC2)c(=O)n1)OCc1ccccc1	7	x	x	3%	-27%	9%
NC1(c2ccc(-c3nc4ccn5c(=O)[nH]nc5c4cc3-c3ccccc3)cc2)CCC1	x	x	x	x	0.6µM*	0.38µM*
N#Cc1cccc(NC(=O)CNc2cccc(S(=O)(=O)N3CCCC3)c2)c1	-3	x	x	u	u	u
Cc1ccc(S(=O)(=O)N2CCC(=O)N([C@H](COCc3cccc(C(F)(F)F)c3)C(C)C)CC2)cc1	24	x	x	x	16µM*	u
COc1ccc(S(=O)(=O)N2CCCCCC2)cc1C(=O)N(C)Cc1ccc(Cl)cc1Cl	-56*	x	x	u	u	u
CCOc1ccccc1CNC(=O)c1cc(-c2ccc(Cl)s2)nc2ccccc12	x	x	x	x	13µM*	-77%
O=C(CSc1nnc(-c2ccccc2F)n1C1CCCCC1)Nc1cc(C(=O)O)ccc1Cl	9	x	x	-2%	3%	-5%
Cc1ccc(OCCn2ccnc2)c([N+](=O)[O-])c1	0	-11%	6%	-1%	-1%	-18%

Compound activity as filed in PubChem.
